Sampled rows, rich in hits. Any-hit rate of the full collection: about 27%.
CYP2C9 inhib: inhibitors of human CYP2C9 | P11712 | CYP2C9 Supersomes, luciferin-H conversion, luminescence | inhibition, % at 5 µM | 20% of 96,000 active;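 active means blocking of liver enzyme CYP2C9 beyond about 50% at 5 µM, limit read from the data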
Cav3 T inh: blocks human Cav3.2 T-type calcium channel; 4% of 100,000 active; Cav3.2-expressing cells, Fluo-4 calcium fluorescence FDSS; stronger effect = lower value; AID 449739; B-score at 10 µM;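 active means single-dose well whose peak fluorescence ratio is a statistical outlier from its plate by either plate-standardised score or position-corrected B-score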
CYP2C9 act: increases human cytochrome P450 2C9 activity | P11712 | recombinant CYP2C9, luciferin-H conversion, luminescence; stronger effect = higher value; factor 1 = untreated enzyme, 0 = blocked | activation factor at 5 µM | 1.4% of 96,000 active | AID 1024;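 active means activation factor of 2 or more for CYP2C9 at a 5 µM dose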;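 further: 0 = sulfaphenazole-blocked wells and 1 = vehicle-only wells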
CYP2C19 act: cytochrome P450 2C19 (human) activation; P33261; 96,000 tested, under 10 active; activation factor at 5 µM; AID 1025; recombinant CYP2C19, luciferin-H EGE luminescence; stronger effect = higher value; 0 = fully inhibited enzyme, 1 = untreated enzyme;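 active means activation factor of at least 2 at 5 µM in the primary screen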;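 further: 0 = wells with 2.5 mM tranylcypromine and 1 = vehicle-only wells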
CYP2C19 inh: inhibitors of human CYP2C19; CYP2C19 Supersomes, luciferin-H EGE luminescence, 30 min; 21% of 96,000 active; inhibition, % at 5 µM; AID 778; P33261;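 active means CYP2C19 inhibition above a set limit at 5 µM in the primary screen, cut at about 50% in these data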;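 further: plate controls were negative control wells for no effect and 2.5 mM tranylcypromine positive control for full effect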
* hit, by the source's call; . = no result given.

SMILES | CYP2C9 inhib | Cav3 T inh | CYP2C9 act | CYP2C19 act | CYP2C19 inh
C=C(C)C(=O)OC1(C(F)(F)F)Oc2cc(C)ccc2NC1=O (stereo not given) | 39.0 | 0.0259 | 0.6 | 0.4 | 62.7*
O=C(Nc1ccc(N2CCOCC2)cc1)c1cccc(S(=O)(=O)N2CCCC2)c1 | 1.5 | -0.114 | 1 | 1.1 | -6.4
CC(C)CNS(=O)(=O)c1ccc(CCC(=O)Nc2ccc3c(c2)OCCO3)cc1 | 58.0* | -0.164 | 0.4 | 0.6 | 38.7
Clc1cc(Br)ccc1OCCOCCOc1cccc2cccnc12 | -70.6 | -1.58 | 1.7 | 0.3 | 66.2*
CC1CCN(C(=O)CCNS(=O)(=O)c2ccccc2)CC1 | 12.6 | -0.639 | 0.9 | 0.5 | 53.9*
C=CCn1sc(=N)c(C#N)c1N | 15.8 | 1.53 | 0.8 | 1.1 | -6.0
CN(C)/C=C/C(=O)c1ccc(Cl)cc1 | 0.4 | 0.314 | 1 | 0.8 | 18.4
O=C(O)C[C@H]1c2cc(C(F)(F)F)ccc2S(=O)(=O)N1C1CCN(Cc2ccccc2)CC1 | . | 0.746 | . | . | .
CC(C)C(NS(=O)(=O)c1cccs1)C(=O)N1CCc2ccccc2C1 (stereo not given) | 43.3 | . | 0.6 | 0.2 | 78.6*
CCOC(=O)c1sc2nc(CC(=O)OC)nc(NCc3ccco3)c2c1C | 84.3* | -0.62 | 0.2 | 0.4 | 61.0*
O=C(NNC(=O)c1sccc1-n1cccc1)c1cccc(Cl)c1 | 10.7 | -0.0675 | 0.9 | 0.9 | 13.7
Cc1nn(-c2ccc(C(=O)Nc3nnc(C4CC4)s3)cc2)c(C)c1Cl | 45.2 | 0.165 | 0.5 | 0.8 | 18.4
CCOC(=O)c1ccc(N=Cc2nc(-c3ccccc3)oc2OC(C)=O)cc1 | 50.1* | 0.391 | 0.5 | 0.7 | 31.8
CC1CCCC(C)N1C(=O)CSc1nnc(C2CCCCC2)o1 (stereo not given) | 12.1 | 0.294 | 0.9 | 0.4 | 58.7*
CCOc1cc(-c2c(C#N)c(=O)[nH]c3c2c(C)nn3-c2ccc(F)cc2)ccc1O | 90.6* | -2.58 | 0.1 | 0.9 | 12.2
COc1cccc(-n2c(CNC(=O)OC(C)(C)C)n[nH]c2=S)c1 | 2.7 | 0.468 | 1 | 1 | 1.1
Cc1ccc(-c2cc(C(=O)Nc3ccc(S(=O)(=O)Nc4cc(C)on4)cc3)c3ccccc3n2)c(C)c1 | 41.2 | -1.11 | 0.6 | 1 | -3.3
Cc1cc(C)nc(N2CCC(C(=O)Nc3cccc(C(F)(F)F)c3)CC2)n1 | -34.2 | -4.25* | 1.3 | 0.7 | 31.7
CCOCC(=O)Nc1nc2ccccc2s1 | . | -0.0136 | . | . | .
CCOC(=O)c1sc(/N=C/c2c(C)[nH]n(-c3ccccc3)c2=O)c(C#N)c1C | 28.4 | . | 0.7 | 1.1 | -9.7
Cc1ccccc1CSc1nnc(NC(=O)C2COc3ccccc3O2)s1 (stereo not given) | 13.0 | -2.25 | 0.9 | 0.9 | 10.4
CCOC(=O)C1=C(CSc2nc3c(cc2C#N)CN(C)CC3)OC(N)=C(C#N)C1c1ccc(F)cc1 (stereo not given) | 85.8* | . | 0.1 | 0.1 | 91.8*
COc1ccc(OC)c(C2=NO[C@@H]3C(=O)N(c4cc(Cl)ccc4OC)C(=O)[C@H]23)c1 | 22.9 | -0.107 | 0.8 | 0.4 | 61.8*
Cc1ccc(NS(=O)(=O)c2cc(C(=O)N3CCc4ccccc4C3)ccc2Cl)cc1 | 48.4 | -3.28 | 0.5 | 0.6 | 43.7
O=C(CN1C(=O)NC2(CCCc3ccccc32)C1=O)NCc1ccco1 (stereo not given) | 78.1* | 0.297 | 0.2 | 1 | -1.4
SMILES | CYP2C9 inhib | Cav3 T inh | CYP2C9 act | CYP2C19 act | CYP2C19 inh
COc1ccccc1N1CCN(C(=O)c2cc(-c3ccco3)on2)CC1 | 75.7* | -0.787 | 0.2 | 0.1 | 91.5*
CCC(CC)C(=O)c1c[nH]c(C(=O)NCC2CCCO2)c1 (stereo not given) | 1.2 | 1.35 | 1 | 1 | 0.8
CNc1cc(N2CCCCCC2)ccc1[N+](=O)[O-] | 46.8 | -1.17 | 0.5 | 0.5 | 51.1*
Cc1ccccc1-c1nc(CN2CCC(C(=O)NCc3cccnc3)CC2)c(C)o1 | 14.4 | 2.18 | 0.9 | 0.9 | 11.9
Cc1nn(S(=O)(=O)c2cccs2)c(C)c1Sc1ccccc1 | 11.5 | -0.102 | 0.9 | 0.8 | 23.0
CCOC(=O)C1=C(CSc2nc(-c3ccncc3)ccc2C#N)OC(N)=C(C#N)C1c1cccnc1 (stereo not given) | 96.4* | -4.99* | 0 | 0 | 98.8*
CC(C)OP(=O)(c1ccc(N(C)C)cc1)C(O)c1ccccc1 (stereo not given) | -5.9 | 0.363 | 1.1 | 0.6 | 38.7
NC(=O)c1c(-c2ccccc2)oc2ccc(O)cc12 | -114.9 | 1.99 | 2.1* | 0.5 | 49.9
CC(C)SC1=NC(C)(C)C=C(/C=C/c2c(Cl)cccc2Cl)N1 | 69.9* | -1.3 | 0.3 | 0.2 | 78.4*
N#CC1=C(N)N(c2ccccc2)C(c2cccc([N+](=O)[O-])c2)C1(C#N)C#N (stereo not given) | 53.4* | -6.64* | 0.5 | 0.6 | 37.9
c1ccc(CC2CCN(Cc3nc(-c4ccccc4)no3)CC2)cc1 | 9.9 | -0.603 | 0.9 | 0.9 | 14.0
C#CCN1C(=O)C(O)(CC(=O)c2cccc(OC)c2)c2ccccc21 (stereo not given) | -0.7 | 0.829 | 1 | 0.7 | 32.7
Cn1cnnc1SCc1ccccc1 | -22.2 | . | 1.2 | 1.1 | -12.6
CCOP(=O)(c1c(F)c(F)c(F)c(F)c1F)C1(O)CCCCC1 (stereo not given) | -14.3 | 2.67 | 1.1 | 1 | -4.6
CCOc1ccccc1NC(=O)CCC(=O)O | 21.0 | -0.198 | 0.8 | 0.8 | 22.2
OCC[C@H]1C[C@@H](O)[C@H](O)[C@]2(CCCO2)O1 | . | 0.198 | . | . | .
Cc1cc(C)nc(SCCS(=O)Cc2ccc(Cl)cc2)n1 (stereo not given) | 21.5 | 0.0511 | 0.8 | 0.2 | 81.4*
N#CC1=C2SCN(Cc3ccco3)CN2C(=O)CC1c1ccccc1F (stereo not given) | 34.3 | 0.519 | 0.7 | 1.2 | -18.4
Cn1c(=O)c2c(nc(NC3CCCCC3)n2CC(O)COc2ccccc2)n(C)c1=O (stereo not given) | 52.2* | 0.859 | 0.5 | 0.6 | 37.1
Cc1ccc(S(=O)(=O)/N=c2\sccn2C)cc1 | -122.1 | -1.46 | 2.2* | 0.8 | 21.1
N#Cc1c(N2CCOCC2)nc(N2CCCCC2)c2c1CCN(C1CCCCC1)C2 | 25.0 | -3.05 | 0.8 | 0.9 | 10.3
CC(=O)Nc1nc(C)c(Oc2ccc(Cl)cc2Cl)c(=O)[nH]1 | -65.2 | 0.657 | 1.7 | 1 | 0.5
O=C(Nc1ccccc1)NC1(C(=O)NCc2cccs2)CCCCC1 | 63.3* | 0.969 | 0.4 | 0.9 | 12.6
Cc1c(C(=O)NCc2ccc3c(c2)cc(C)n3C)cccc1[N+](=O)[O-] | . | 0.0734 | . | . | .
CCOc1ccc2c(C)nc(NC3=NC(C)(C)C=C(C)N3)nc2c1 | . | -0.194 | . | . | .
CC(=O)c1c(N2CCN(Cc3ccc4c(c3)OCO4)CC2)nc(=S)n(-c2ccccc2)c1C | 24.2 | 0.208 | 0.8 | 1.1 | -7.1
Cc1sc2nc(C)n(/N=C/c3ccccc3O)c(=O)c2c1C | -10.5 | 0.119 | 1.1 | 0.1 | 86.3*
CC(C)Sc1nnc([C@H](C)NC(=O)OC(C)(C)C)o1 | 24.0 | 0.566 | 0.8 | 0.4 | 56.7*
CC1CCCN(C(=O)CSc2cnc3ccccc3n2)C1 (stereo not given) | 10.6 | 0.536 | 0.9 | 0.5 | 50.0*
